# Hits are enriched below; roughly 8.5% of the tested compounds scored in any of these assays.
# FBPA coupling cs: counter-screen for Giardia aldolase inhibitors: coupling enzyme system; coupling enzyme system counterscreen, AmpLite Red fluorescence; activity change, negative = inhibition, % at 58.2 µM, hits read low; 290,000 tested, 0.67% active; in the data active = activity change below about -30%
#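 First, compound is pin-transferred into glyceraldehyde-3-phosphate coupling-enzyme reagent at 57.5 uM final and held 10 min at RT. Next, substrate, coupling system and AmpLite Red are added. After 20 min RT, fluorescence (525/598 nm) is read.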
# RGS12 GoLoco inh: RGS12 GoLoco-Gai1 interaction inhibition | P63096 | Gai1:RGS12 GoLoco peptide FP, rhodamine, 10 min | Potency, µM (top dose mostly 61.6 µM), without a hit: top-dose activity, negative = inhibition, most hits filed as inhibitors | 230,000 tested, 0.44% active | AID 880; active = well fitted inhibition curve with a large enough effect, not every such curve was filed as active; inactive = no such curve, though single readings can be large or run the other way; note: potency is the fitted concentration of half-maximal effect; nearly all actives have a fitted effect of over 30% in size
# JMJD2E inh: JMJD2E (human) inhibition | JMJD2E catalytic domain, FDH-coupled NADH fluorescence (FDH is formaldehyde dehydrogenase) | 230,000 tested, 1.6% active | Potency, µM (titrated, usually from 57.1 µM), for inactives: at the highest dose activity change, negative = inhibition, hits mostly inhibitors | B2RXH2 | AID 2147;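 note: potency is the fitted concentration of half-maximal effect; 0% = wells with enzyme and -100% = buffer wells without enzyme; nearly all actives have a fitted effect of over 50% in size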
# Target sequence (B2RXH2 1-337 limits assumed): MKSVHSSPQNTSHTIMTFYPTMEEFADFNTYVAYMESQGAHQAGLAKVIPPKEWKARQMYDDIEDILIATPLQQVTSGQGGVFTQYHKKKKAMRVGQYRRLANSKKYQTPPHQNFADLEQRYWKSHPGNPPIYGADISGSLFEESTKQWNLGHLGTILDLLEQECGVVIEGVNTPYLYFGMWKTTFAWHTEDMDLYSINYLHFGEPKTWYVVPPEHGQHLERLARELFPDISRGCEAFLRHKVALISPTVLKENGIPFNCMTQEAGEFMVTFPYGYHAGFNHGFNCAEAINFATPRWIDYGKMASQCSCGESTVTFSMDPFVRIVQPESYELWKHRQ
# Sfp inh: inhibitors of Bacillus subtilis Sfp phosphopantetheinyl transferase; Potency, µM, for the others: largest response in the series, negative = inhibition, most hits filed as inhibitors; 310,000 tested, 3.5% active; Q9F4F7; Biochemical Sfp PPTase activity, qHTS; active = well fitted curve in the direction sought with a large enough effect; inconclusive = small, poorly fitted or top-dose-only effect, or another doubt; inactive = no such curve, though single readings can be large; an effect the other way counts as inactive or inconclusive;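 note: the enzyme is Sfp with the accession as filed and its product quenches rhodamine fluorescence; potency is the fitted concentration of half-maximal effect; 0% = enzyme reaction without inhibitor and -100% = no enzyme wells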
#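 After 15 min at room temperature with compound, 15 nM Sfp received 5 uM rhodamine-CoA plus 12.5 uM BHQ-2-ybbR (50 mM Hepes pH 7.6, 10 mM MgCl2). Rate came from the fluorescence difference over 30 min, ex 525/em 598 nm.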
# NPSR antag: antagonists of human neuropeptide S receptor cAMP signaling | Q6W5P4 | CHO-NPSR cells, cAMP TR-FRET, antagonist mode | Potency, µM (top dose mostly 38.3 µM), for the others: at the highest dose activity change, negative = inhibition, actives largely listed as inhibitors | 220,000 tested, 1% active; active = well fitted curve in the direction sought with a large enough effect; inconclusive = small, poorly fitted or top-dose-only effect, or another doubt; inactive = no such curve, though single readings can be large; an effect the other way counts as inactive or inconclusive; note: potency is the fitted concentration of half-maximal effect; nearly all actives have a fitted effect of over 50% in size
# ALDH1A1 block: blocks purified human ALDH1A1 activity. P00352. Purified ALDH1A1, NADH fluorescence, propionaldehyde substrate. Potency, µM (top dose mostly 75.3 µM), for the others: at the highest dose activity, negative = inhibition, hits mostly inhibitors. 220,000 tested, 7.3% active. AID 1030;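 note: potency is the fitted concentration of half-maximal effect; plate controls were no enzyme wells and a reference inhibitor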
# * = called active by the depositor; u = inconclusive; x = not tested or not shown; [ ] = another dose, or the depositor's remark. Unless noted, calls come from the whole dose curve; as a rule, active = well fitted inhibition curve with a large enough effect (not every such curve was filed as active); inconclusive = small, poorly fitted or top-dose-only effect, or another doubt; inactive = no such curve, though single readings can be large or run the other way. Unless noted, % is set by controls: 0 for no effect and ±100 for the full control effect.
SMILES,FBPA coupling cs,RGS12 GoLoco inh,JMJD2E inh,Sfp inh,NPSR antag,ALDH1A1 block
COc1ccc(C(=O)NCC(O)COc2ccc(C(C)(C)C)cc2)cc1[N+](=O)[O-] (stereo unspecified),2.2,3.0%,2.2%,17.1%,11.8%,-13.6%
CC(C)CN1CC[C@@]2(CCCN(C(=O)c3ccco3)C2)C1,1.9,52.4%,x,13.8%,x,0.447µM*
CCOC(=O)C1=C(C)N=c2s/c(=C\c3cccn3C)c(=O)n2C1c1cccc(OC)c1OC (stereo unspecified),-2.7,-2.4%,0.1%,15.8µM*,-24.4%[46.1 µM],6.2%
S=C(Nc1ccccc1)Nc1ccccc1C#Cc1ccccc1,-3.4,-5.7%,-22.4%,1.5%,x,17.8µM*
COc1ccccc1CNc1ncncc1-c1ccoc1,-2.4,11.0%,u,u,x,25.1µM*
CC1(COS(N)(=O)=O)CCCCC1,-0.4,x,x,10.5%,x,x
Cc1sc2nc(CN3CCOCC3)nc(N3CCC(C(N)=O)CC3)c2c1C,-1.0,-3.5%,-10.5%,-1.4%,-12.6%[46.1 µM],0.7%
O=S(=O)(Nc1cc(O)cc2cccnc12)c1ccc(Br)s1,-67.7*,x,x,u,x,x
COC(=O)c1ccc(CN2CCN(Cc3ccc(C(=O)OC)o3)CC2)o1,1.8,3.9%,7.7%,20.0%,u,22.4µM*
Nc1nc2c(s1)COc1ccccc1-2,-0.7,0.6%,u,15.8µM*,0.4%,22.4µM*
CCOC(=O)c1[nH]c(C)c(C(=O)OCc2ccccc2F)c1C,-2.6,x,x,-19.1%,x,x
CC(=O)[C@H]1CC[C@@H]2[C@]1(C)CC=C1[C@@]23C=C[C@]2(C[C@H](O)CC[C@@]12C)[C@H](C(=O)O)[C@@H]3C(=O)O,x,2.7%[14.2 µM],x,x,x,0.0%[13.5 µM]
CCOCCCNC(=O)c1cn(CC(C)C)c(=O)c2cc(OC)c(OC)cc12,-1.0,2.0%,-24.6%,24.9%,-2.2%[46.1 µM],20µM*
CCC/C(=N\NC(=O)CNC(=O)/C=C/c1ccco1)c1ccccc1,-0.9,-27.9%,-0.9%,18.5%,-17.4%[46.1 µM],-6.4%
Cn1c(=O)[nH]c(=O)c2c1nc(Br)n2C/C=N/NC(=O)c1ccccc1,1.2,-4.5%,13.8%,4.1%,-26.3%,1.0%
C/C(Cn1nnc([N+](=O)[O-])n1)=N\NC(=O)c1ccc(O)cc1,-28.8,-0.3%,2.7%,5.0%,14.0%,x
CC1CCC(C(C)C)C(P(=O)(c2ccccc2)c2ccccc2)C1 (stereo unspecified),-0.1,x,x,3.2%,x,x
COC(=O)/C=C1/SC(=NC(=O)c2ccccc2)NC1=O,4.5,x,1.9%,28.2µM*,-3.3%[46.1 µM],u
CCN(CC)S(=O)(=O)c1ccc(Oc2cccc(C(C)=O)c2)nc1,-0.3,-9.4%,12.8%,7.1%,u,14.1µM*
CCOC(=O)c1cnc2ccc(Cl)cc2c1N1CCN(C)CC1,7.3,-1.2%,1.2%,6.2%,0.8%[46.1 µM],4.7%
CC(C)CC(=O)NC(=S)Nc1cccc(NC(=O)c2ccccc2)c1,0.0,8.1%,7.4%,9.7%,-10.4%,25.1µM*
Cc1[nH]n(C(N)=S)c(=O)c1N=Nc1cccc([N+](=O)[O-])c1C,4.4,x,x,12.1%,x,x
CC1(C)N(O)CC(c2cccs2)=[N+]1[O-],2.0,-13.5%,2.0%,6.6%,-4.6%[46.1 µM],-13.0%
C=CCSC1=N/C(=C\c2cc(OCC)c(OC(C)=O)c([N+](=O)[O-])c2)C(=O)S1,-0.1,-3.2%,4.3%,56.2µM*,-10.2%,0.3%
